RECQ1 inh = blocks DNA unwinding by human RECQ1; RECQ1 DNA unwinding, red fluorescence kinetic read; Potency, µM (series often up to 57.3 µM), for inactives: at the highest dose activity, negative = inhibition, actives largely listed as inhibitors; hit rate 0.54% among 240,000; P46063;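 further: plate controls were vehicle for no effect and no enzyme for full effect; nearly all actives have a fitted effect of over 30% in size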
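50 nM RECQ1T1 preincubated 15 min with compound in Tris pH 8.0 buffer with MgCl2, DTT, Tween-20 and 2.5 ug/ml poly(dI-dC); started with 200 nM TAMRA/BHQ-2 forked duplex and 2 mM ATP. Unwinding read as fluorescence (525/598 nm), two reads 2 h apart.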
APEX1 inh = inhibitors of human APE1 endonuclease | hit rate 0.35% among 350,000 | recombinant APE1, TAMRA/BHQ-2 abasic DNA cleavage fluorescence | Potency, µM (highest dose often 65.8 µM), for the others: at the highest dose activity change, negative = inhibition, usual class: inhibitors;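 further: plate controls were vehicle for no effect and reference inhibitor for full effect; nearly all actives have a fitted effect of over 55% in size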
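Readout is kinetic fluorescence (ex 525, em 598 nm) from cleavage of 50 nM TAMRA/BHQ-2 THF abasic duplex by 0.75 nM APE1, compound added 15 min beforehand at RT.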
BLM helicase inh = inhibitors of human Bloom syndrome helicase BLM; recombinant BLM DNA unwinding, fluorescence dequenching; Potency, µM (doses to about 56.1 µM), without a hit: at the top dose activity change, negative = inhibition, hits mostly inhibitors; hit rate 0.2% among 350,000;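 further: plate controls were vehicle for no effect and no enzyme for full effect; nearly all actives have a fitted effect of over 35% in size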
TDP1 block = TDP1 (human) enzyme inhibition; Potency, µM (highest dose often 130 µM), without a hit: at the highest dose activity change, negative = inhibition, hits mostly inhibitors; recombinant TDP1, AlphaScreen DNA substrate cleavage; Q9NUW8; hit rate 0.28% among 350,000; further: nearly all actives have a fitted effect of over 40% in size
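Compounds were preincubated with Tdp1 (1 nM final) for 15 min at room temperature before substrate (15 nM final) started a 5 min reaction; beads (10 ug/ml final) were then added for 10 min before AlphaScreen detection.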
JMJD2E inh = inhibitors of human JMJD2E histone demethylase; Potency, µM (titrated, usually from 57.1 µM), for the others: top-dose activity change, negative = inhibition, usual class: inhibitors; AID 2147; B2RXH2; hit rate 1.6% among 230,000; JMJD2E catalytic domain, FDH-coupled NADH fluorescence (FDH is formaldehyde dehydrogenase);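 further: 0% = wells with enzyme and -100% = buffer wells without enzyme; nearly all actives have a fitted effect of over 50% in size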
L3MBTL1 block = blocks human L3MBTL1; hit rate 0.66% among 230,000; Potency, µM (top dose mostly 57.1 µM), for the others: at the top dose activity, negative = inhibition, actives largely listed as inhibitors; Q9Y468; AID 485360; AlphaScreen L3MBTL1–H3K9me1 peptide binding; further: nearly all actives have a fitted effect of over 60% in size
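AlphaScreen proximity signal between nickel-chelate acceptor and streptavidin donor beads (final 10 ug/mL) reports binding of 50 nM L3MBTL1 to 75 nM biotin-H3 K9me1 peptide; complex incubated with compounds 30 min at room temperature; cefsulodin titration as control.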
The depositor's hits bear a star; i = inactive; ? = inconclusive; / = no result given; ! = repeats disagree; [ ] = remark or other dose. Many of the other results were omitted from the sample, so hits are more common in it than they were. Unless noted, the call rests on the fitted dose curve; in most records, active means well fitted curve in the direction sought with a large enough effect; inconclusive means small, poorly fitted or top-dose-only effect, or another doubt; inactive means no such curve, though single readings can be large; an effect the other way counts as inactive or inconclusive. Unless noted, on the % scale 0 is the no-effect control and ±100 the full control effect; potency means the concentration at half of the fitted maximal effect.

SMILES	RECQ1 inh	APEX1 inh	BLM helicase inh	TDP1 block	JMJD2E inh	L3MBTL1 block
CC(C)n1c(=O)[nH][nH]c1=S	-6%	8%	0%	8%	3.2µM*	2%
CCOC(=O)c1oc2ccccc2c1NC(=O)COc1cccc(OC)c1	-10%	-17%	-3%	-5%	5µM*	12%
Cc1ccc(NC(=O)CCS(=O)(=O)c2ccc3c(c2)oc(=O)n3C)c(Br)c1	/	/	-1%	0%	/	/
CCn1c(C)c(CS(=O)(=O)c2ccccc2)[nH]c1=O	i	12%	0%	3%	28µM*	/
CC(C)(C)OC(=O)Cc1nnc(CNC(=O)c2ccccc2)s1	/	/	/	0%	/	/
O=C(CNC(=O)c1ccc(Cl)cc1Cl)OCc1cn2cc(Br)ccc2n1	/	6%	/	1%	/	-8%
O=C(Cc1ccccc1)N/N=C/c1cc(Br)cc(Br)c1O	/	-15%	-6%	/	/	/
Cc1ccc(CN(C)c2ccc(N3CCN(C)CC3)cc2)cc1	/	17%	/	/	/	/
O=C(Nc1ccc2oc(-c3ccccc3F)nc2c1)c1ccc([N+](=O)[O-])o1	/	2.7µM*	-16%	/	/	/
Cc1ccccc1-c1cncnc1NCCN1CCOCC1	-13%	4%	2%	35µM*	-11%	/
Oc1c(Cl)cc(Cl)cc1C=Nc1ccc(N2CCOCC2)cc1	/	-14%	-5%	/	/	/
CCN(CC)CCOCCOC(=O)C(CC)(CC)c1ccccc1 (tested in a mixture with another compound)	/	/	-13%	-2%	/	/
CN(C)c1ccc(/C=C(/NC(=O)c2ccccc2)C(=O)N/N=C/c2ccc([N+](=O)[O-])c(O)c2)cc1	3%	3%	-16%	-11%	1%	32µM*
C[C@H]1C(c2ccc(F)cc2)=NN(c2ccccc2)[C@@H]1CO	-9%[81.1 µM]	15%	-15%[75.6 µM]	-14%[56.1 µM]	/	38%
COc1cc2cc3c(N)c(C(=O)Nc4sc(C)c(C)c4C#N)sc3nc2cc1OC	10µM*	13µM*	32µM*	-14%	?	3.2µM*
COC(=O)/C=C\c1cc(O)ccc1O	-5%	?	-7%	9%[56.1 µM]	32µM*	/
CCOC(=O)Cc1csc(SCC(=O)Nc2nccs2)n1	/	7%	/	0%[0.505 µM]	/	2%
CC1CC(C)CN(S(=O)(=O)c2ccc3c(c2)CC(=O)N3)C1 (stereo not given)	/	31%	/	0%	/	-1%
Cc1cc(C(=O)N/N=C/c2ccc([N+](=O)[O-])cc2)c2ccccc2n1	-5%	3%	-3%	5%	-4%	-13%
CC(C)C[C@@H](CN(C)N=O)N(C[C@H](Cc1ccccc1)N(CCc1ccccc1)N=O)N=O	4µM*	0%	-6%	1%	0%	1%
CCOC(=O)c1cccc(-c2ccc(C=O)o2)c1	2%	-3%	-11%	-5%	5%	-14%
Cc1ccc(C)c(S(=O)(=O)N2CCN(Cc3ccc(O)c4ncccc34)CC2)c1	i	-4%	0%	8%	3.5µM*	?
CC1=CC(C)(C)Nc2ccc(OC(=O)CN3C(=O)c4cccc5cccc(c45)C3=O)cc21	-9%	20%	-15%	8%	13µM*	?
N#CC(C#N)=C1C=C2C=C(N3CCOCC3)CCC2CC1 (stereo not given)	i	-9%	-22%	-2%	-3%	-2%
CN(C)c1ccc(N=Nc2ccccc2C(=O)OCC(=O)N(C)C2CCCCC2)cc1	-11%	1%	-6%	10%	3%	28µM*
SMILES	RECQ1 inh	APEX1 inh	BLM helicase inh	TDP1 block	JMJD2E inh	L3MBTL1 block
O=C(/C=C/c1ccc2c(c1)OCO2)c1cccs1	0%	-1%	-11%	14%[56.1 µM]	22µM*	/
CCC(C)(C)OC	-7%	-2%	/	18%	/	/
CCN(CC)CCCN1C=C2C(=O)C(C)(OC(=O)CCc3ccccc3)C(=O)C=C2C=C1c1ccc(C#N)cc1 (stereo not given)	i[11.5 µM]	-3%[12.4 µM]	-7%[12.4 µM]	-3%[12.3 µM]	?	/
CCc1ccc(-c2nc(CN3CCCC(C(=O)N4CCN(c5cc(Cl)ccc5C)CC4)C3)c(C)o2)cc1 (stereo not given)	/	/	-10%	8%	/	/
O=C(/C=C/c1ccc(O)c(O)c1)O[C@@H]1C[C@](O)(C(=O)O)C[C@@H](O)[C@H]1O	/	3%	/	/	/	8%
COc1ccc(NC(=O)c2cc3ccccc3cc2OC)cc1	/	-12%	-4%	/	/	3%
Cc1ccc(NC(=O)c2sc3ncn(Cc4cccc(F)c4)c(=O)c3c2C)c(Br)c1	/	/	-1%	-2%	/	/
O=C(N/N=C/c1c(O)ccc2ccccc12)c1ccc(CO)nc1	/	0%	-16%	5%	/	3.5µM*
COc1ccc(CN2C(=O)c3cccnc3C2Nc2cc(Cl)ccc2OC)cc1 (stereo not given)	-11%	-8%	-8%	/	14µM*	?
CC(=O)Nc1ccc(NC(=O)C(NS(=O)(=O)c2ccc(Br)s2)c2ccccc2)cc1 (stereo not given)	/	/	-1%	-4%[12.3 µM]	/	/
COC(=O)c1cnn2c(C)c(Cc3cccc(F)c3)c(C)nc12	0%	-2%	1%	-3%	3.5µM*	31%
OC[C@@H]1[C@@H](c2ccc(Cl)cc2)C(c2cccc(Cl)c2)=NN1c1ccccc1	-20%[81.1 µM]	-7%	-13%[75.6 µM]	40µM*!	/	148%
Cc1ccc(-c2nn(C)c(=O)c3ccccc23)cc1S(=O)(=O)NCCCN(C)C	/	/	-8%	-1%	/	/
CCN=c1scc(C)n1/N=C/c1cc(Br)c(O)c(Br)c1	?	-2%	-5%	5%	?	-4%
Cc1ccc(O)c(C=Nc2cc(C)ccc2O)c1	i	5%	0%	8%	20µM*	-8%
COc1ccc(/C=C/C(=O)OCc2cc(=O)n3c(n2)sc2ccccc23)cc1	-10%	-4%	-2%	3%	51%	-4%
COc1ccc(C(=O)c2ccccc2)c(O)c1	-2%	2%	0%	-8%	9%	16%
CC1C(=O)NN=C1C(=O)N/N=C\c1ccc(O)cc1O (stereo not given)	?	-3%	-2%	1%	22µM*	28µM*
O=[N+]([O-])c1ccc2c(c1)N([O-])C1(CCCCC1)[N+]2=O	-2%	-5%	-14%	6%	11µM*	-3%
COc1ccc(CCC(=O)O)c(O)c1	i	16µM*	-7%	/	-18%	/
O=C(Cn1ccc2cc(S(=O)(=O)N3CCCCCC3)ccc21)NCCc1ccccc1Cl	/	/	-3%	3%	/	/
Cc1ccc(S(=O)(=O)NC(N)=NCCC[C@@H](N)C(=O)Nc2cc(C(F)(F)F)ccc2Cl)cc1	/	/	/	-1%	/	/
COc1cc([N+](=O)[O-])cc(/C=N/NC(=O)Cn2cncn2)c1O	-7%	0%	-9%	6%	14µM*	?
CC(=O)N1CCOc2cc(S(=O)(=O)Nc3c(C)cccc3C(C)C)c(Cl)cc21	/	15%	-5%	8.9µM*	/	-3%
